# Source: ChEMBL document CHEMBL3988442, “University of Dundee, Small-Polar-MMV Screening Library” (2021)
# Target: AMP-activated protein kinase, AMPK (Homo sapiens) (UniProt P54646+O43741+P54619+Q9UGJ0+Q9Y478+Q13131+Q9UGI9)
# Experiment: AMP-dependent Kinase enzyme assay. An in vitro enzyme assay that detects ADP turnover that is directly proportional to AMPK activity. This uses naive AMPK that is activated during the assay with MK-8722
# Type: functional
# Design: scale not given: direction of the effect not stated beside the values
# Conditions: 30 µM
row,Structure (SMILES),Percent Effect
1,CC1CN(C)CCN1C(=O)c1cccn1Cc1cccnc1 (stereo unspecified),-3.9%
2,Cc1nonc1CN1CC[C@@](O)(C2CCC2)[C@H](C)C1,-1.54%
3,Cc1csc(N2CCC(CCN3CCCC3=O)CC2)n1,-12.1%
4,O=C(O)CN(Cc1ccsc1)CC1CCCO1 (stereo unspecified),10.1%
5,COc1ccc(C(C)NCCC(N)=O)cc1F (stereo unspecified),-6.1%
6,Cc1ccc(C2(O)CCN(C(=O)Cn3cc(C)c(=O)[nH]c3=O)CC2)nc1,7.31%
7,CCC1CCCCN1C(=O)Cn1cnc(C#N)n1 (stereo unspecified),-0.907%
8,CCC(=O)N(c1ccc(C(=O)OC)cc1C)C(C)C,-4.13%
9,Cc1ccc(-c2nc(CC3CCN(C)CC3)no2)cc1N1CCNC1=O,11.1%
10,NC(=O)c1cccc(-c2cnc(C3CCCNC3)cn2)c1 (stereo unspecified),12.6%
11,CC(C(=O)Nc1cccc(C(F)(F)F)c1)N(C)CCN1CCOCC1 (stereo unspecified),8.76%
12,CCN(C)Cc1cccc(CNC(=O)NCCc2ccccn2)c1,3.33%
13,O=C(NC1CCCC1)c1cc(Cn2cnc3ccccc32)on1,0.401%
14,O=C(CCn1ccc2ncccc2c1=O)N1CCCC1,-3.54%
15,Cc1cc(C2CCCN(Cc3nc(Cc4ccccc4)no3)C2)n[nH]1 (stereo unspecified),3.74%
16,Cc1cc(C2CCCN(CC(=O)N3CCCc4ccccc43)C2)n[nH]1 (stereo unspecified),-5.06%
17,CSCC(C)(O)CNS(=O)(=O)c1cccc(C)c1 (stereo unspecified),-0.713%
18,NC(=O)c1csc(N2C[C@@H](CN3CCC(O)CC3)[C@@H](CO)C2)n1,-1.72%
19,c1nc(N2CCOCC2)sc1-c1cncn1CCCN1CCCCC1,-0.295%
20,COc1ccccc1C(C)(C)NC(=O)c1ccc(F)c(NC(C)=O)c1,-4.2%
21,Oc1cc(C2CCCCN2Cc2cccs2)nc(-c2ccncc2)n1 (stereo unspecified),1.11%
